# Results filed as inconclusive are left out. Values without a mark were called inactive. The source made the active and inactive calls. Calls come from the whole dose curve; as a rule, active = well fitted inhibition curve with a large enough effect; inconclusive = small, poorly fitted or top-dose-only effect; inactive = flat fitted curve, though single readings scatter.
# Tested on: Zika virus NS2B-NS3 protease
# Experiment: Primary screen GU AMC qHTS for Zika virus inhibitors (AID 1347154); note: nearly all actives have a fitted effect of over 70% in size;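 for activity change, negative = inhibition: 0% = no-inhibitor control and -100% = no-enzyme control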
# Details: Zika NS2B-NS3 unlinked protease, AMC fluorogenic substrate; series mostly up to 54.1 µM; activity change, negative = inhibition: at the top concentration
# From the text: Avindra Nath, Ph.D., National Institute of Neurological Disorders and Stroke (NINDS), Bethesda, MD
# Radhakrishnan Padmanabhan, Ph.D., Georgetown University (GU), Washington D.C.
# Zika Virus causes congenital defects, including microcephaly and is associated with Guillain-Barre syndrome, eningoencephalitis and myelitis in infected adult. […] Using a target-based approach, we hope to establish a screening paradigm to uncover novel, cell-active NS2B-NS3 protease (Zika Virus) specific inhibitors from NCATS' collection of small molecules using qHTS.
# Early Translation Branch (ETB)
# National Center for Advancing Translational Sciences (NCATS), Rockville, MD
# National Institute of Health (NIH), Bethesda, Maryland
# Padmanabhan lab provided the NS2B hydrophilic domain and NS3 protease domain in a noncovalent complex used for the unlinked assay. Control compound aprotinin is obtained from Thermo Scientific (#78432; Waltham, Massachusetts). NS2B-NS3 AMC substrate (Bz-Nle-Lys-Arg-Arg-AMC; Nle-KRR-AMC) purchased from Bachem (#I-1995; Torrance, CA). Ac-VKTGKR-AMC purchased from Genscript or Bachem, Ac-FAAGKR-AMC purchased from Genscript, Ac-GLVKRR-AMC purchased from Genscript, Ac-LKKR-AMC purchased from Genscript.
# GU AMC unlinked NS2B-NS3 protease qHTS protocol
# Briefly, 3 microL of Zika virus unlinked NS2B-NS3 protease (25 nM for linked final concentration), in assay buffer (10 mM Tris-HCl pH 8.0 with 0.01% Tween 20) was dispensed into a 1,536-well solid-bottom black plate (Greiner Bio One, Monroe, NC). […] Plates were then read immediately on a ViewLux High-throughput CCD imager (PerkinElmer, Waltham, MA) equipped with standard UV fluorescence optics (340(30) nm excitation, 450(20) nm emission) then incubated (room temperature, protected from light) for 15 minutes (~20% conversion). The change in fluorescence intensity over the 15-minute reaction period was normalized against no-inhibitor and no-enzyme controls and the resulting percent inhibition data were fitted to a 4-parameter Hill equation. Aprotinin was used as the intraplate control.
# Potency is the fitted concentration of half-maximal effect.
Structure (SMILES),"activity change, negative = inhibition",Potency
CCOC(=O)C(=O)c1csc(NC=O)n1,4.32%,–
COc1cc(C(=O)OC(COCCC(C)C)CN2CCOCC2)cc(OC)c1OC (stereo not given),-4.8%,–
C#CC(C)(CC)OC(=O)c1ccccc1C(=O)O (stereo not given),-3.84%,–
CN1CCCN(C(c2ccccc2)c2ccc(Cl)cc2)CC1 (stereo not given),8.8%,–
CCOC(=O)c1ccc(NC(=O)CN2CCCCC2)cc1,-0.422%,–
O=C1CC2(CCCC2)CC(=O)N1CCNCC1COc2ccccc2O1 (stereo not given),-4.74%,–
Cc1ccc(/C=N/n2c(-c3ccccc3)csc2=S)cc1,-8.26%,–
O=C1NCCN1CCN1CCC(c2cn(-c3ccc(F)cc3)c3ccc(Cl)cc23)CC1,-13%,–
CN1Cc2cc(C(=O)N3CCC(C4CCNCC4)CC3)ccc2N[C@@H](CC(=O)O)C1=O,-7.09%,–
CO/N=C(/C(=O)N[C@@H]1C(=O)N2C(C(=O)OCOC(=O)C(C)(C)C)=C(C)CS[C@H]12)c1csc(N)n1,-1.29%,–
CO[C@@]1(NC(=O)CSC[C@@H](N)C(=O)O)C(=O)N2C(C(=O)O)=C(CSc3nnnn3C)CS[C@@H]21,0.699%,–
Nc1nc2ccccc2n1Cc1ccc(F)cc1,3.02%,–
Cc1cc2nc3ccc(=[N+](C)C)cc-3sc2cc1N,-1.32%,–
c1ccc2c(c1)CCc1ccccc1N2,-11.9%,–
O=C(c1cc(O)c(O)c(O)c1)c1ccc(O)c(O)c1O,–,891 nM (active)
O=C1Cc2cc(Cl)ccc2N1,-0.748%,–
c1ccc(C(O[C@H]2CCCN(CCc3ccc4c(c3)OCO4)C2)c2ccccc2)cc1,–,inactive
C=CC[N+]1([C@H]2C[C@H]3[C@@H]4CC[C@H]5C[C@H](OC(C)=O)[C@@H](N6CCCCC6)C[C@]5(C)[C@H]4CC[C@]3(C)[C@H]2OC(=O)CC)CCCCC1,-0.881%,–
CCCCCCn1c(=O)c2c(ncn2C)n(C)c1=O,5.34%,–
CC[N+](CC)(CC)CCOC(=O)C(C1CCCC1)C1CCCC1,-1.55%,–

Structure (SMILES),"activity change, negative = inhibition",Potency
Cc1c(N)cccc1C(F)(F)F,6.71%,–
CC(Oc1c(Cl)cccc1Cl)C1=NCCN1 (stereo not given),-7.87%,–
CCCCCCCCCCCCCCCC[n+]1ccccc1,-15.7%,–
CC(C)OP(=O)(CP(=O)(OC(C)C)OC(C)C)OC(C)C,-6.33%,–
O=C1[C@@H]2[C@H]3CC[C@H](C3)[C@@H]2C(=O)N1CCCCN1CCN(c2ncccn2)CC1,-8.2%,–
O=C(O)CNC(=O)CNC(=O)CNC(=O)CSC(=O)c1ccccc1,-1.51%,–
Nc1ccc(O)cc1,-3.26%,–
N#CC1(c2ccc(F)cc2)CCC(=O)CC1,5.53%,–
C1=CC2C3C=CC(C3)C2C1 (stereo not given),0.367% [at 104 µM],–
O=C(OCC(O)CO)c1ccccc1Nc1ccnc2c(C(F)(F)F)cccc12 (stereo not given),-9.45%,–
CC(C)C[C@H](NC(=O)CNC(=O)[C@H](Cc1ccc(O)cc1)NC(=O)[C@H](CO)NC(=O)[C@H](Cc1c[nH]c2ccccc12)NC(=O)[C@H](Cc1cnc[nH]1)NC(=O)[C@@H]1CCC(=O)N1)C(=O)N[C@@H](CCCN=C(N)N)C(=O)N1CCC[C@H]1C(=O)NCC(N)=O (stereo in doubt),-2.21%,–
CN(C)CCOC1=Cc2ccccc2Sc2ccc(Cl)cc21,-5.08%,–
NC(N)=NCCCCN=C(N)N,–,inactive
O=S(=O)(O)c1ccc2nc(-c3ccccc3)[nH]c2c1,-11.1%,–
CCOC(=O)C(=O)CCCCCCl,0.643%,–
CC1(C)S[C@@H]2[C@H](NC(=O)C(c3ccccc3)S(=O)(=O)O)C(=O)N2[C@H]1C(=O)O (stereo not given in full),3.61%,–
O=C1NC(c2ccccc2)(c2ccccc2)C(=O)N1COP(=O)(O)O,5.32%,–
Cc1cccc(N(C)C(=S)Oc2ccc3c(c2)CCC3)c1,-11.7%,–
Clc1ccc2c(c1)N=C(N1CCNCC1)c1ccccc1N2,–,inactive
COc1ccc(CCC(C)=O)cc1,-1.73%,–

# Source: PubChem BioAssay (NCATS)
